Laboratory results reported in PubChem BioAssay (EPA / NIEHS).
Values joined by “and” are separate entries in the source; they are usually repeats but may differ in a detail not shown here. Equal values may be shown once. More than one record can exist for a structure, and the calls need not agree. Active and inactive are the calls of the source. The calls were made as follows: active = hit-call score of the fitted dose curve at least 0.9, where 1 is the maximum; inactive = score below 0.9.

What was measured:
[1] = read-out: Intercellular Adhesion Molecule 1 (ICAM1), ICAM1 (gene 3383); test: BSK_BF4T_ICAM1: BioMAP Diversity Plus: BF4T Assay for Intercellular Adhesion Molecule 1 (ICAM1) Biomarker Activity (AID 2284260); details: primary human bronchial epithelial cells with fibroblasts
Method in brief: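 Co-culture of human bronchial epithelial cells and dermal fibroblasts exposed 24 h to chemical; cell-surface ICAM-1 quantified by ELISA. Parallel SRB total-protein staining assessed cytotoxicity; activity fitted relative to DMSO.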

[2] = read-out: Interleukin-8 (IL8), CXCL8 (gene 3576); test: BSK_MyoF_IL8: BioMAP Diversity Plus: MyoF Assay for Interleukin-8 (IL8) Biomarker Activity (AID 2284261); details: primary human lung fibroblasts
Method in brief: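 Human lung fibroblast (MyoF system) cultures dosed for 24 h, then IL-8 measured by ELISA. Response taken relative to DMSO; parallel SRB total-protein staining for cytotoxicity.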

[3] = read-out: Interleukin-1 alpha (IL1a), IL1A (gene 3552); test: BSK_BF4T_IL1a: BioMAP Diversity Plus: BF4T Assay for Interleukin-1 alpha (IL1a) Biomarker Activity (AID 2284264); details: primary human bronchial epithelial cells with fibroblasts
Method in brief: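 Human bronchial epithelial cells co-cultured with dermal fibroblasts, dosed and read at 24 h. Secreted/surface IL-1α quantified by ELISA; gain-of-signal fitted relative to DMSO baseline. Parallel SRB total-protein staining tracked cytotoxicity.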

Decorin, DCN (gene 1634) = test: BSK_MyoF_Decorin: BioMAP Diversity Plus: MyoF Assay for Decorin Biomarker Activity (AID 2284265); details: primary human lung fibroblasts
Method in brief: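 Human lung fibroblast cultures were dosed for 24 h, and decorin was then measured by ELISA. Parallel cultures were stained with sulforhodamine B for total protein as a cytotoxicity check. Gain of signal was fitted relative to DMSO.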

KRT18 (gene 3875) = test: BSK_BF4T_Keratin818: BioMAP Diversity Plus: BF4T Assay for Keratin 818 Biomarker Activity (AID 2284266); details: primary human bronchial epithelial cells with fibroblasts
Method in brief: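 Co-culture of human bronchial epithelial cells and dermal fibroblasts, chemical exposure 24 h. Keratin 8/18 measured by ELISA; positive-direction fit vs DMSO. SRB total protein run in parallel cultures for cytotoxicity.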

[4] = BSK_MyoF_SRB: Viability Assessment in the BioMAP Diversity Plus: MyoF Assay (AID 2284267); details: primary human lung fibroblasts;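 also: total protein by SRB absorbance in parallel cultures as cytotoxicity measure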
Method in brief: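 Read-out is SRB absorbance at 560 nm, reflecting total protein in parallel lung fibroblast cultures harvested 24 h after compound addition. Cells were TCA-fixed (10%) and stained with 0.1% SRB; activity is referenced to DMSO.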

[5] = read-out: Matrix Metallopeptidase 3 (MMP3), MMP3 (gene 4314); test: BSK_BF4T_MMP3: BioMAP Diversity Plus: BF4T Assay for Matrix Metallopeptidase 3 (MMP3) Biomarker Activity (AID 2284271); details: primary human bronchial epithelial cells with fibroblasts
Method in brief: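 Co-culture of human bronchial epithelial cells and dermal fibroblasts dosed 24 h; MMP-3 measured by ELISA, positive-direction fit versus DMSO. Cytotoxicity tracked by SRB total-protein staining (560 nm) in parallel cultures.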

[6] = read-out: Tissue plasminogen activator (tPA), PLAT (gene 5327); test: BSK_BF4T_tPA: BioMAP Diversity Plus: BF4T Assay for Tissue plasminogen activator (tPA) Biomarker Activity (AID 2284272); details: primary human bronchial epithelial cells with fibroblasts
Method in brief: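 tPA level quantified by ELISA at 24 h post-treatment in bronchial epithelial/dermal fibroblast co-cultures, gain of signal scored against DMSO baseline. Parallel cultures stained with 0.1% SRB (560 nm) to flag overt cytotoxicity.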

[7] = read-out: Plasminogen Activator Inhibitor-1 (PAI1), SERPINE1 (gene 5054); test: BSK_BF4T_PAI1: BioMAP Diversity Plus: BF4T Assay for Plasminogen Activator Inhibitor-1 (PAI1) Biomarker Activity (AID 2284273); details: primary human bronchial epithelial cells with fibroblasts
Method in brief: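 Co-culture of human bronchial epithelial cells and dermal fibroblasts exposed to compound for 24 h. PAI-1 measured by ELISA; activity fitted in positive direction versus DMSO. Parallel SRB staining assessed overt cytotoxicity.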

[8] = BSK_BF4T_SRB: Viability Assessment in the BioMAP Diversity Plus: BF4T Assay (AID 2284274); details: primary human bronchial epithelial cells with fibroblasts;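 as to AC50: total cell protein by sulforhodamine B staining as a cytotoxicity measure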
Method in brief: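 Co-culture of human bronchial epithelial cells and dermal fibroblasts (BioMAP BF4T) exposed 24 h. Total protein by sulforhodamine B staining (0.1% SRB after 10% TCA fixation, 560 nm) in parallel cultures; fitted vs DMSO.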

[9] = read-out: urokinase Plasminogen Activator (uPA), PLAU (gene 5328); test: BSK_BF4T_uPA: BioMAP Diversity Plus: BF4T Assay for urokinase Plasminogen Activator (uPA) Biomarker Activity (AID 2284275); details: primary human bronchial epithelial cells with fibroblasts
Method in brief: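 Co-culture of human bronchial epithelial cells and dermal fibroblasts; uPA quantified by ELISA 24 hours after dosing, fitted relative to DMSO. Parallel SRB total-protein staining assessed overt cytotoxicity.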

[10] = read-out: Matrix Metallopeptidase 9 (MMP9), MMP9 (gene 4318); test: BSK_BF4T_MMP9: BioMAP Diversity Plus: BF4T Assay for Matrix Metallopeptidase 9 (MMP9) Biomarker Activity (AID 2284276); details: primary human bronchial epithelial cells with fibroblasts
Method in brief: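 Co-culture of human bronchial epithelial cells and dermal fibroblasts dosed for 24 h; MMP-9 quantified by ELISA and fitted upward versus DMSO. Cytotoxicity monitored in parallel cultures by SRB total-protein staining at the biomarker time point.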

[11] = read-out: Interleukin-8 (IL8), CXCL8 (gene 3576); test: BSK_IMphg_IL8: BioMAP Diversity Plus: IMphg Assay for Interleukin-8 (IL8) Biomarker Activity (AID 2284277); details: primary human endothelial cells with macrophages
Method in brief: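 Co-culture of human venular endothelial cells and macrophages exposed to chemicals for 24 h; IL-8 quantified by ELISA and compared against the DMSO baseline, with SRB total-protein staining in parallel cultures for cytotoxicity.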

[12] = read-out: Intercellular Adhesion Molecule 1 (ICAM1), ICAM1 (gene 3383); test: BSK_BE3C_ICAM1: BioMAP Diversity Plus: BE3C Assay for Intercellular Adhesion Molecule 1 (ICAM1) Biomarker Activity (AID 2284278); details: primary human bronchial epithelial cells
Method in brief: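 Human primary bronchial epithelial cultures; compound added; 24 h incubation; cell-surface ICAM-1 measured by ELISA; signal increase fitted relative to DMSO negative control.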

[13] = read-out: Interferon-inducible T-cell alpha chemoattractant (ITAC), CXCL11 (gene 6373); test: BSK_BE3C_ITAC: BioMAP Diversity Plus: BE3C Assay for Interferon-inducible T-cell alpha chemoattractant (ITAC) Biomarker Activity (AID 2284279); details: primary human bronchial epithelial cells
Method in brief: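 ELISA read-out of I-TAC after 24 h chemical dosing of human lung primary bronchial epithelial cells; gain-of-signal fit vs DMSO baseline. Parallel SRB total-protein staining (0.1% SRB, 10% TCA fixation, 560 nm) assessed cytotoxicity.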

[14] = read-out: Matrix Metallopeptidase 1 (MMP1), MMP1 (gene 4312); test: BSK_MyoF_MMP1: BioMAP Diversity Plus: MyoF Assay for Matrix Metallopeptidase 1 (MMP1) Biomarker Activity (AID 2284268); details: primary human lung fibroblasts
Method in brief: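 Human lung fibroblast primary cells; MMP1 measured by ELISA 24 h after dosing, fitted in the positive direction relative to DMSO. Parallel SRB staining (0.1%, after 10% TCA fixation, 560 nm) assesses overt cytotoxicity.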

[15] = read-out: TIMP metallopeptidase inhibitor 1 (TIMP1), TIMP1 (gene 7076); test: BSK_MyoF_TIMP1: BioMAP Diversity Plus: MyoF Assay for TIMP metallopeptidase inhibitor 1 (TIMP1) Biomarker Activity (AID 2284269); details: primary human lung fibroblasts
Method in brief: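 ELISA read-out of TIMP-1 from primary human lung fibroblast cultures 24 h after compound dosing; gain of signal relative to DMSO vehicle baseline defines activity.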

[16] = read-out: Matrix Metallopeptidase 1 (MMP1), MMP1 (gene 4312); test: BSK_BF4T_MMP1: BioMAP Diversity Plus: BF4T Assay for Matrix Metallopeptidase 1 (MMP1) Biomarker Activity (AID 2284270); details: primary human bronchial epithelial cells with fibroblasts
Method in brief: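 Co-culture of human bronchial epithelial cells and dermal fibroblasts; MMP-1 levels measured by ELISA 24 hours after chemical dosing, relative to DMSO. Cytotoxicity checked in parallel cultures by SRB total-protein staining.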

Measured: AC50

O=C(O)C(F)(F)C(F)(F)C(F)(F)C(F)(F)C(F)(F)C(F)(F)C(F)(F)C(F)(F)C(F)(F)C(F)(F)C(F)(F)C(F)(F)C(F)(F)F
inactive: [1] | [2] | [3] | Decorin, DCN (gene 1634) | KRT18 (gene 3875) | [4] | [5] | [6] | [7] | [8] | [9] | [10] | [11] | [12] | [13]
active: [5] 1.68 µM | [13] 25.9 nM

Nc1ccc([N+](=O)[O-])cc1O
inactive: [2] | Decorin, DCN (gene 1634) | [4] | [14]

CCc1ccc(C(c2ccc(CC)cc2)C(Cl)Cl)cc1
active: [2] 7.95 µM | [4] 25.7 µM
inactive: Decorin, DCN (gene 1634)

OCC(F)(F)C(F)(F)C(F)(F)F
not listed: [14] | [15] | [16]
inactive: all other assays above

CCCCCCC(C)OC(=O)CCCCC(=O)OC(C)CCCCCC (stereo unspecified)
inactive: [2] | Decorin, DCN (gene 1634) | [4]

FC(F)(F)C(F)(F)C(F)(F)C(F)(F)C(F)(F)C(F)(F)C(F)(F)C(F)(F)CCS
not listed: [15] | [16]
inactive: all other assays above

Oc1ccc(Nc2ccccc2)cc1
inactive: Decorin, DCN (gene 1634) | [4] | [15]
active: [2] 3.97 µM

C#C[C@]1(O)CC[C@H]2[C@@H]3CCc4cc(OC)ccc4[C@H]3CC[C@@]21C
inactive: [2] | Decorin, DCN (gene 1634) | [4] | [15]

C=CC(F)(F)C(F)(F)C(F)(F)C(F)(F)C(F)(F)C(F)(F)C(F)(F)C(F)(F)F
not listed: [14]
inactive: all other assays above

Cc1ccc(S(=O)(=O)OCC(F)(F)C(F)(F)C(F)(F)C(F)(F)C(F)(F)C(F)F)cc1
not listed: [14] | [16]
inactive: all other assays above

CO[Si](OC)(c1ccccc1)c1ccccc1
active: [4] 29.4 µM | [14] 28.9 µM
inactive: [2] | Decorin, DCN (gene 1634) | [15]

CCCCCCOC(=O)c1ccccc1O
inactive: [12] | [13]

CCCCCCCCCCCCCCCC[N+](C)(C)Cc1ccccc1
active: [2] 5.84 µM | Decorin, DCN (gene 1634) 9.35 µM | [4] 5.13 µM | [15] 8.14 µM

O=C(O)C(F)(F)C(F)(F)C(F)(F)F
not listed: [14] | [16]
inactive: all other assays above

CC(=O)Nc1ccc(N=Nc2cc(C)ccc2O)cc1
inactive: [2] | Decorin, DCN (gene 1634) | [4]
active: [14] 31 µM

CCc1c(Br)c(Br)c(Br)c(Br)c1Br
active: [14] 13.2 µM
inactive: [2] | Decorin, DCN (gene 1634) | [4]

O=C(O)C(F)(F)C(F)(F)C(F)(F)C(F)(F)C(F)(F)C(F)(F)C(F)(F)C(F)(F)C(F)(F)C(F)F
inactive: [2] | Decorin, DCN (gene 1634) | [15] | [5] | [11]
active: [1] 25.6 µM and 17.8 µM | [3] 38.8 µM and 20.5 µM | KRT18 (gene 3875) 22.7 µM and 30 µM | [4] 21.3 µM and 21.9 µM | [15] 50.9 µM | [5] 30 µM | [6] 9.23 µM and 5.95 µM | [7] 39.7 µM and 30 µM | [8] 41.7 µM and 40.8 µM | [9] 41.3 µM and 17.5 µM | [10] 21.4 µM and 15.7 µM | [12] 20.3 µM and 21.1 µM | [13] 9.92 µM and 11.3 µM

CCCCC(CC)COP(=O)(O)OCC(CC)CCCC (stereo unspecified)
active: [12] 29 µM | [13] 28900 nM
inactive: [12]

COC(=O)CCC(F)(F)C(F)(F)C(F)(F)C(F)(F)F
not listed: [15] | [16]
inactive: all other assays above
